# VP16 counter – VP16 counterscreen qHTS for inhibitors of ROR gamma transcriptional activity; Potency, µM (top dose mostly 53.6 µM), without a hit: at the top dose activity, negative = inhibition, actives largely listed as inhibitors; AID 2546, 2010; 310,000 compounds, 3.5% hits; Drosophila S2 Gal4-VP16 UAS-luciferase, luminescence, 20 h;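 note: Gal4-VP16 expression switched on by copper sulfate through the metallothionein promoter; potency is the fitted concentration of half-maximal effect; nearly all actives have a fitted effect of over 50% in size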
# IL1B secr inh – qHTS for Inhibitors of Inflammasome Signaling: IL-1-beta AlphaLISA Primary Screen; THP-1 LPS/ATP IL-1B secretion, AlphaLISA, 16 h; stronger effect = lower value; 360,000 compounds, 4.7% hits; activity change, % at 57.5 µM; in the data active = activity change below about -50%; inconclusive = mostly about -30% to -49%
#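 THP-1 cells pretreated 1 hr with compounds (up to 57.5 uM final), then stimulated with LPS (250 ng/mL final) plus ATP (1.25 mM final); secreted IL-1B measured by AlphaLISA after 16 hr, decreased signal indicating inhibition.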
# LDHA block – qHTS assay for inhibitors of human lactate dehydrogenase; 480,000 compounds, 0.15% hits; L-lactate dehydrogenase A chain (Homo sapiens), P00338; activity change, % (values are at about 110 or 230 µM); purified LDHA, NADH/diaphorase-resazurin fluorescence; stronger effect = lower value; in the data active = activity change below about -30%; inconclusive = mostly about -25% to -30%;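 note: plate controls were DMSO wells for no effect and wells without enzyme for full effect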
#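 LDH5 2 nM; NADH 0.06 mM, pyruvate 0.2 mM; 200 mM Tris pH 7.4, EDTA, Tween-20; 5 min RT. Detection: diaphorase 0.133 mg/mL + resazurin 37 µM, fluorescence ex540/em590 at 0 and 20 min; normalized to enzyme-free and DMSO wells.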
# DT40 TDP1 no CPT – qHTS for Inhibitors of human tyrosyl-DNA phosphodiesterase 1 (TDP1): qHTS in cells in absence of CPT; 420,000 compounds, 15% hits; Potency, µM (top dose mostly 46.2 µM), without a hit: at the top dose activity change, negative = growth inhibition, actives largely listed as inhibitors; DT40 Tdp1-/- hTDP1 cells, no CPT, ATP luminescence, 48 h; AID 686978, 2013; note: potency is the fitted concentration of half-maximal effect; nearly all actives have a fitted effect of over 55% in size
#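 Growth kinetics read by CellTiter-Glo luminescence after ≥48 hr at 37 °C. Cells: DT40 Tdp1-/- stably carrying human TDP1, 400 per well, compound exposure in the absence of CPT (DMSO vehicle).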
# RORgamma inh – qHTS for inhibitors of ROR gamma transcriptional activity | AID 2551, 2010 | Drosophila S2 Gal4-RORgamma UAS-luciferase reporter, 20 h | 310,000 compounds, 5.4% hits | Nuclear receptor ROR-gamma (Mus musculus), P51450 | Potency, µM (series often up to 53.6 µM), for inactives: at the highest dose activity change, negative = inhibition, actives largely listed as inhibitors; note: potency is the fitted concentration of half-maximal effect; nearly all actives have a fitted effect of over 60% in size
# Target sequence (P51450 whole entry, looked up, the tested form may be a part): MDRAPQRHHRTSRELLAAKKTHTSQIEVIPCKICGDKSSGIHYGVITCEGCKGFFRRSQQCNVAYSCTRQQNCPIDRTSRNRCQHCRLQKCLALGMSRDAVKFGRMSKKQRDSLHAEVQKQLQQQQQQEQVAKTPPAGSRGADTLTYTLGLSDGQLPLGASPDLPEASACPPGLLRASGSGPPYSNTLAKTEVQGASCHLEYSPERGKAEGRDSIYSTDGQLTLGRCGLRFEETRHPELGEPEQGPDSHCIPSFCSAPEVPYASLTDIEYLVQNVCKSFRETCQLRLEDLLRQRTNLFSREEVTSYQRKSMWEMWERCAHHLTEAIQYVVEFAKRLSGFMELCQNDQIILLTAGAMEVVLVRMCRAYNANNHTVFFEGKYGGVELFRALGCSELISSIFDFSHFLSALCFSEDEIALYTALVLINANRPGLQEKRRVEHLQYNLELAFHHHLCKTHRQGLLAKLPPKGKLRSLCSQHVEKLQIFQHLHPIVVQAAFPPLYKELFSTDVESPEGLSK
#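 Using a luciferase readout, inhibitors were identified by reduced reporter activity in Drosophila cells coexpressing a copper-inducible Gal4–ROR gamma fusion and UAS-driven Photinus luciferase, incubated 20 hr after 700 uM copper sulfate.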
# DT40 TDP1 CPT – qHTS for Inhibitors of human tyrosyl-DNA phosphodiesterase 1 (TDP1): qHTS in cells in presence of CPT | chicken DT40 Tdp1-/-;hTDP1 cells + 20 nM CPT, ATP luminescence, 48 h | Potency, µM (series often up to 46.2 µM), without a hit: top-dose activity change, negative = growth inhibition, usual class: inhibitors | 420,000 compounds, 12% hits | AID 686979, 2013; note: potency is the fitted concentration of half-maximal effect; nearly all actives have a fitted effect of over 55% in size
#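 Chicken DT40 Tdp1-/- cells stably complemented with human TDP1 were seeded at 400 cells/well in medium containing 20 nM camptothecin, exposed to pin-transferred compounds, and grown at 37 °C for at least 48 hr. Viability was read as ATP luminescence.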
# The depositor's hits bear a star; ? = inconclusive; / = not tested or not shown; ! = a repeat was not active. The list is not random: actives were taken first. Their share in the collection is about 18%. Unless noted, calls come from the whole dose curve; as a rule, active = well fitted curve in the direction sought with a large enough effect; inconclusive = small, poorly fitted or top-dose-only effect, or another doubt; inactive = no such curve, though single readings can be large; an effect the other way counts as inactive or inconclusive. Unless noted, % is set by controls: 0 for no effect and ±100 for the full control effect.
SMILES,VP16 counter,IL1B secr inh,LDHA block,DT40 TDP1 no CPT,RORgamma inh,DT40 TDP1 CPT
Cc1ccc(SC2CC(C)OC2=O)cc1C (stereo unspecified),/,/,0,/,/,/
CN(CC(=O)Nc1ccc(N2CCOCC2)cc1)C(=O)CCCOc1ccc(Cl)cc1Cl,/,-17,5,?,/,9.2µM*
CS(=O)(=O)N1CCN(c2ccccc2NC(=O)c2cccc3ccccc23)CC1,-11%,-8,-3,-13%,20%,0%
COc1ccc(N2C(=O)CC(N3CCC(O)(c4ccc(Br)cc4)CC3)C2=O)cc1 (stereo unspecified),3%,29,-5,?,?,18µM*
O=C1C2CCCCN2C(=O)N1CCCCN1CCN(c2cccc(C(F)(F)F)c2)CC1 (stereo unspecified),/,?,-1,?,/,10µM*
CCOC(=O)C(=O)N(C)c1c(CC)nc2c(OCc3ccc(Cl)cc3)cccn12,/,16,-4,?,/,?
CCc1ccc(-n2nc3cc(C)c(NC(=O)c4cc(OC)cc(OC)c4)cc3n2)cc1,/,/,-6,-16%,/,-5%
CCOC(=O)/C(C(=O)Nc1ccccc1Cl)=C1/NC(C)(C)Cc2ccccc21,-2%,8,-1,-27%,9%,?
CC(C)CC(=O)Nc1ccccc1N1CCN(c2ccc(F)cc2)CC1,-7%,0,-3,?,22%,18µM*
S=C(NCc1ccco1)Nc1ccc(Br)cc1Cl,-25%,-83*,-12,0%,13µM*,-1%
CCCCNc1nc2ccccc2[nH]1,6%,43,1,?,27%,?
Clc1cccc(Cl)c1C=Nc1cccc2ccccc12,/,/,25,/,/,/
CCCCn1nc(C(=O)Nc2nc3ccc(OCC)cc3s2)c2ccccc2c1=O,/,/,14,/,/,/
CCN(CCO)CCCC(C)Nc1ccnc2cc(Cl)ccc12 (stereo unspecified),-9%,/,/,4.1µM*!,-7%,2.6µM*
CCC(=O)N1CCCc2cc(S(=O)(=O)N3CCN(c4ncccn4)CC3)ccc21,-4%,-1,-5,?,0%,15µM*
COc1ccc(/C=C/c2nc3ccccc3o2)c(OC)c1OC,/,/,2,/,/,/
CC(NC(=O)/C(C#N)=C/c1ccc(N2CCOCC2)cc1)c1ccccc1 (stereo unspecified),?,?,2,9.2µM*,2%,13µM*
Cc1noc(C)c1C(=O)N1CCC2(CCN(Cc3cc(C(F)(F)F)cc(C(F)(F)F)c3)CC2)CC1,4%,/,/,23µM*,-37%,?
Cc1ccc(NC(=S)NCCC2=CCCCC2)cc1,6.3µM*,10,-7,23µM*,5.6µM*,?
N#C/C(=C/c1ccccc1OCc1ccccc1Cl)c1nc2ccccc2s1,/,/,-9,/,/,/
Cc1nc(SCC(=O)Nc2ccc(C#N)cc2)n(CC(C)C)c1C,/,/,-1,/,/,/
C=CCC1(CC=C)CCCN1C(=O)C1CCC(=O)N(CCc2ccccc2)C1 (stereo unspecified),-19%,-16,-2,5.8µM*,?,9.2µM*
CCS(=O)(=O)CCSc1nc2ccccc2o1,6%,4,-10,-3%,-13%,0%
C=CCNC(=S)NC(=O)c1cc(Br)ccc1Cl,/,/,0,/,/,/
O=C(Nc1cccc(NC(=O)c2cccnc2)c1)c1cccnc1,-2%,-3,3,-15%,12%,-2%
SMILES,VP16 counter,IL1B secr inh,LDHA block,DT40 TDP1 no CPT,RORgamma inh,DT40 TDP1 CPT
COc1ccccc1NC(=S)N(Cc1ccco1)Cc1cc2cc(C)c(C)cc2[nH]c1=O,?,-54*,-3,5.2µM*,-3%,4.1µM*
CCCC(=O)NNC(=S)NC(C)c1ccccc1 (stereo unspecified),/,/,-2,/,/,/
N#Cc1ccccc1NC(=O)CSc1ccc([N+](=O)[O-])cn1,-6%,-20,-2,-20%,0%,?
N#Cc1cc2c(nc1SCC(O)CS(=O)(=O)Cc1ccc(Cl)cc1)CCCC2 (stereo unspecified),7%,-61*,0,?,12%,?
O=C(Nc1cccc([N+](=O)[O-])c1)C(=O)N1CCCCC1,6%,-18,-8,?,19%,-19%
O=C(Nc1cccc(CNCc2ccccn2)c1)c1cccc(F)c1,/,/,-15,/,/,/
COc1cc2c(cc1OC)C1Cc3ccc(OC)c(OC)c3CN1CC2 (stereo unspecified),3%,-1,0,7.3µM*,-30%,?
COc1ccc(C(=O)N/N=C/c2ccc(N(C)c3ccccc3)cc2)cc1,/,?,-6,23µM*,/,?
CCOc1ccc(Nc2nc3ccccc3n3nnnc23)cc1,-26%,21,-11,-30%,-2%,?
COc1ccc(OC)c(NC(=S)N2CCN(c3ccccn3)CC2)c1,5%,-12,2,-21%,-18%,3%
COc1ccc(CCN2CCCC(CN(C)Cc3cc(OC)ccc3OC)C2)cc1 (stereo unspecified),-8%,?,-1,?,0%,?
CCOC(=O)C1=C(CSc2nc(-c3ccccc3)ccc2C#N)OC(N)=C(C#N)C1c1cccnc1 (stereo unspecified),17%,36,10,4.6µM*,15%,2.9µM*
C[C@H](CO)N1C[C@H](C)[C@H](CN(C)C(=O)c2ccccn2)Oc2cc(C#Cc3ccc(F)cc3)ccc2S1(=O)=O,/,0,3,18µM*,/,21µM*
CCOC(=O)C(Cc1ccc(NC(=O)/C(=C/c2ccccc2)NC(=O)c2ccccc2)cc1)N1C(=O)c2ccccc2C1=O (stereo unspecified),-3%,26,-1,5.8µM*,5%,5.2µM*
CC(C)(C)C1=C(C#N)C(c2ccncc2)C(C#N)=C(N)O1 (stereo unspecified),?,-8,5,29µM*,36%,18µM*
O=C(COc1ccc(Br)cc1)NNC(=O)c1ccc(-n2cncn2)c([N+](=O)[O-])c1,/,5,-2,16µM*,/,?

# High-throughput results deposited in PubChem by National Center for Advancing Translational Sciences (NCATS).
